Data on 99 compounds can be found in PubChem BioAssay AID588689 (Southern Research Specialized Biocontainment Screening …, 2011).

Screen size: about 340,000 compounds; about 1,000 (0.29%) were called active. Rule as the data show it: inconclusive = inhibition above about 29% without an active follow-up result; inactive = below that. Not all results are given here. Measured potencies and affinities stand elsewhere.

The target in the assay is Genome polyprotein (Dengue virus type 2 (strain 16681-PDK53)) (UniProt P29991). The assay can be described thus: Dengue-2 NS5 methyltransferase inhibitors, primary screen, biochemical, confirmation dose response (AID 588689). As to conditions: Dengue-2 NS5 methyltransferase capping enzyme assay, at 25 µM, stronger effect = higher value.
[1] abbreviates: measured here: pilot screen replicate inhibition.

`Cc1c(C(=O)Nc2cccc([N+](=O)[O-])c2)sc2ncn(CC(=O)N3CCOCC3)c(=O)c12`: the inhibition (in general, the relative decrease from the control value, in per cent) was -4.39% (inactive). Consider `Cc1nc2ccc(Br)cc2c(-c2ccccc2)c1C(=O)O`, for which the inhibition was 1.96% (inactive). For `Cc1cccc(Nc2nnc(SCC(=O)NC3CCCc4ccccc43)s2)c1C` (stereo not drawn), the inhibition is -1.45% (inactive). `CC(=O)Nc1ccc(-c2sc(Nc3cccc4ccccc34)n[n+]2-c2ccccc2)cc1`: the inhibition is -7.03% (inactive).

Take `CSc1ccc(-c2sc(Nc3ccccc3)n[n+]2-c2ccccc2)cc1`: the inhibition was -11.6% (inactive). Consider `CCOC(=O)c1cnc2c(C)c(Cl)ccc2c1N1CCN(CC)CC1`, for which the inhibition is -10.3% (inactive).

Consider `Cc1[nH]c2ccccc2c1-c1nc2ccccc2[nH]c1=O`, for which the inhibition was -8.14% (inactive). On the same count and under the same terms, the result for `Cc1[nH]c2ccccc2c1-c1nc2ccccc2[nH]1` reads -3.22% (inactive). As for `COc1ccc(S(=O)(=O)NC2CCCC2)cc1C(N)=O`, the inhibition is -1.94% (inactive). Consider `[O-][n+]1c2ccccc2[n+]([O-])c2cc(O)ccc21`, for which the inhibition is 37.8% (inactive). `O=c1cc(O)c2ccc(O)cc2o1`: the inhibition is 0% (inactive). Take `COc1ccc(C(=O)OCCNC(=O)c2ccncc2)cc1OC`: the inhibition is -5.77% (inactive). As to `CCOC(=O)c1ccccc1NC(=O)c1n[nH]c(=O)c2ccccc12`, the inhibition was 0% (inactive).

Consider `COc1cccc(N2CCN(C(=O)c3c(C)nn(-c4ccccc4)c3C)CC2)c1`, for which the inhibition is -1.48% (inactive). With `COc1ccc(C(=O)NC2CCCc3c2cnn3-c2ccc(C)c(C)c2)c(OC)c1OC` (stereo not drawn), the inhibition is -2.67% (inactive). Consider `O=C1CC(Sc2ncccc2C(=O)O)C(=O)N1` (stereo not drawn), for which the inhibition was 6.1% (inactive). With `CC1=NN(c2ccccc2)C(=O)C1C(=S)SC1CC(=O)NC1=O` (stereo not drawn), the inhibition was 26.3% (inactive). Same read-out and setting: then `O=C(COC(=O)c1ccc(Br)o1)NC1CCCc2ccccc21` (stereo not drawn), with -3.71% (inactive).

In the case of `CC(C)NS(=O)(=O)c1ccc(OCC(=O)NCc2ccco2)cc1`, the inhibition was -2.21% (inactive). For `Cc1ccc2nc(C)c(C(=O)N/N=C/c3ccccc3[N+](=O)[O-])cc2c1`, the inhibition was -1.3% (inactive).

On to `O=c1c2c([N+](=O)[O-])cc([N+](=O)[O-])cc2nc2ccccn12`, for which the inhibition is 0% (inactive). Take `O=[N+]([O-])c1cnc2ccccc2c1`: the inhibition is 3.89% (inactive). Turning to `Cc1nc2ccc([N+](=O)[O-])cc2nc1C`, the inhibition is -4.51% (inactive). Same read-out and setting: then `COc1cc(Cl)cc(NC(=O)CCN2CCN(C)CC2)c1`, with -1.61% (inactive); and `O=C(NCCc1cccnc1)C1CCC(=O)N(CCc2cccc(F)c2)C1` (stereo not drawn), with -9.31% (inactive). Still for that read-out and setting: then `Cc1ccccc1C(=O)Nc1c2c(nn1C(C)(C)C)CS(=O)(=O)C2`, with -5.2% (inactive). As to `C=C1C(=O)O[C@H]2C[C@H]1[C@@H](OC(C)=O)C/C(C)=C/CC/C(C)=C\CC[C@]2(C)O`, the inhibition is -22.5% (inactive). The inhibition under setting [1] was -2.46%. As to `CC(=O)C12CCCCC1CC1C3CC(C)C4(O)CC(=O)CCC4(C)C3CCC12C` (stereo not drawn), the inhibition is -1.3% (inactive). On the same count and under the same terms, the result for `O=C(c1ccccc1NS(=O)(=O)c1ccccc1[N+](=O)[O-])N1CCCC1` reads 5.25% (inactive). Regarding `O=C(c1ccccc1NS(=O)(=O)c1ccccc1[N+](=O)[O-])N1CCOCC1`, the inhibition is -3.61% (inactive). The same measure, in the same setting: the result for `O=C1NN(c2ccccc2)C(=O)/C1=C/c1ccc(Sc2ccc(Cl)cc2)o1` reads 29.5% (inactive); that for `O=C1NN(c2ccccc2)C(=O)/C1=C/c1ccc(Sc2cccc3ccccc23)o1`, -6.2% (inactive); that for `O=C1NN(c2ccccc2)C(=O)/C1=C\c1ccc(-c2cc([N+](=O)[O-])ccc2O)o1`, -10.2% (inactive). For `O=Cc1ccc(-c2cccc(C(=O)O)c2)o1`, the inhibition is 0.72% (inactive). As for `CCc1cc(=O)oc2c3c(cc(OCC(=O)NCCCC(=O)O)c12)OC(C)(C)CC3`, the inhibition was -5.29% (inactive). `Cc1cc(C)n2nc(SCC(=O)N3CCCCC3C)nc2n1` (stereo not drawn): the inhibition is 3.69% (inactive). Turning to `CCC1(C2=CCCCC2)C(=O)NC(=O)N=C1N` (stereo not drawn), the inhibition was 1.17% (inactive). On the same count and under the same terms, then `C[C@H](NC(=O)c1nc[nH]c1C(=O)NCCCCCN)C(=O)OCc1ccccc1`, with 1.59% (inactive); and `O=C(COC(=O)c1ccc(-c2cnc3ccccc3n2)cc1)c1ccccc1`, with 5.84% (inactive); and `Nc1cccc2nsnc12`, with 12.4% (inactive). With `COc1ccc(-n2nc3cc(N)c(Br)cc3n2)cc1`, the inhibition was 2.38% (inactive).

As for `CCOC(=O)C1C(C(=O)Nc2cccc(C(F)(F)F)c2)C1C(=O)NC(C)C` (stereo not drawn), the inhibition was -1.46% (inactive). With `O=C(Nc1c[nH]c(=O)[nH]c1=O)c1cccc([N+](=O)[O-])c1`, the inhibition is -9.65% (inactive). Consider `COC(=O)c1sc(-c2ccc(C(C)(C)C)cc2)cc1NC(=O)CSCC(=O)O`, for which the inhibition was 3.13% (inactive). On to `COC(=O)c1sc(-c2ccccc2)cc1NC(=O)c1ccccc1`, for which the inhibition was -1.45% (inactive). `COC(=O)c1sc(-c2ccc(Cl)cc2)cc1NC(=O)/C=C/C(=O)O`: the inhibition was 16.1% (inactive). Turning to `COC(=O)c1sc(-c2ccc(Cl)cc2)cc1NC(=O)c1ccccc1C(=O)O`, the inhibition is 15.7% (inactive). Regarding `OCC(CO)(CO)n1cnnn1`, the inhibition was -8.59% (inactive).

In the case of `Cc1ccnc(N/C=C(/NC(=O)c2ccccc2)C(=O)N/N=C\c2ccc(Cl)cc2)n1`, the inhibition was -3.09% (inactive). For `O=C(COC(=O)c1ccc2c(c1)S(=O)(=O)N=C1CCCCCN12)NCc1cccs1`, the inhibition is -3.45% (inactive).

With `CCOC(=O)C1CCCN(S(=O)(=O)c2cc(OCC(N)=O)c(C)cc2Cl)C1` (stereo not drawn), the inhibition was -5.68% (inactive).

On to `CC(C)c1ccc(S(=O)(=O)c2nnn3c2nc(N2CCCCC2)c2ccccc23)cc1`, for which the inhibition was 1.47% (inactive). Consider `CC(C)c1ccc(S(=O)(=O)c2nnn3c2nc(NCC2CCCO2)c2ccccc23)cc1` (stereo not drawn), for which the inhibition was 0% (inactive). On the same count and under the same terms, the result for `O=C(/C=C/c1ccco1)Nc1ccc2c(c1)OCCO2` reads -4.48% (inactive); that for `COC(=O)c1c(-c2ccccc2)csc1NC(=O)C1CC=CCC1C(=O)O` (stereo not drawn), -4.1% (inactive). As to `CCOC(=O)c1c(-c2ccc(C)cc2)csc1NC(=O)C1CC=CCC1C(=O)O` (stereo not drawn), the inhibition was 14.8% (inactive). For `CCOC(=O)c1c(-c2ccc(F)cc2)csc1NC(=O)C1CC=CCC1C(=O)O` (stereo not drawn), the inhibition is 9.56% (inactive). Turning to `COC(=O)c1c(-c2ccc(C)cc2)csc1NC(=O)C1CC=CCC1C(=O)O` (stereo not drawn), the inhibition is 0% (inactive). Turning to `O=C(NC(=S)Nc1ccccc1Br)C1CC1`, the inhibition is 7.22% (inactive). On to `Cc1nc2cc(N3CCCCC3)c(NC(=O)c3cccnc3)cc2c(=O)n1Cc1ccccc1`, for which the inhibition is -0.81% (inactive). Take `Nn1c(SCC(=O)Nc2ccc(F)c(F)c2)nnc1C1CCCCC1`: the inhibition was -4.85% (inactive). For `COC(=O)CSc1nnc(-c2ccc(S(=O)(=O)N3CCCC3)cc2)o1`, the inhibition is -3.25% (inactive).

Turning to `Nc1nc2c(nc(SCc3ccccc3Br)n2[C@@H]2O[C@H](CO)[C@@H](O)[C@H]2O)c(=O)[nH]1`, the inhibition was -5.87% (inactive). Turning to `CCOc1ccc(NC(=S)N(CCc2c(C)[nH]c3ccc(C)cc23)Cc2ccncc2)cc1`, the inhibition is -0.7% (inactive). Turning to `O=C(CSc1nnc(-c2ccc(Cl)cc2)n1-c1ccccc1)N/N=C/c1ccccc1C(=O)O`, the inhibition was -3.12% (inactive). Take `COc1ccc([C@H]2N[C@]3(CCCN(Cc4ccc(Cl)cc4)C3=O)[C@H]3C(=O)N(Cc4ccccc4)C(=O)[C@@H]23)cc1`: the inhibition was -3.98% (inactive).

For the compound `CCOC(=O)c1c(NCc2ccc3c(c2)OCO3)c2ccccc2[nH]c1=O`, the inhibition is -4.02% (inactive). As to `O=S(=O)(Nc1nc(-c2ccccc2)cs1)c1cc(Cl)ccc1Cl`, the inhibition was 28.3% (inactive). For `O=S(=O)(Nc1nccs1)c1cc(Cl)ccc1Cl`, the inhibition was -13.7% (inactive). The same measure, in the same setting: the result for `S=C(Nc1ccc(Nc2ccccc2)cc1)Nc1ccccn1` reads -0.82% (inactive); that for `COc1ccc(-c2cc(=O)c3ccccc3n2C)cc1`, -9.65% (inactive). Take `COc1ccc(N2C(=O)C(Cl)=C(Nc3ccccc3OC)C2=O)cc1`: the inhibition is 1.45% (inactive). With `CCOc1ccc(N2C(=O)C(Cl)=C(Nc3ccccc3O)C2=O)cc1`, the inhibition was 31% (inactive). On the same count and under the same terms, then `Cc1cccc(/C=N/n2c(C)cc(C)c(C#N)c2=O)c1`, with -3.26% (inactive); and `O=C(O)c1cccc(-n2cccc2C=C2C(=O)c3ccccc3C2=O)c1`, with 12.5% (inactive); and `O=C1NC(=S)N/C1=C/c1cccn1-c1ccc([N+](=O)[O-])cc1`, with 0% (inactive). Turning to `O=Cc1cccn1-c1ccc(O)cc1`, the inhibition was -5.89% (inactive).

As for `O=C1C(=Cc2cccn2-c2ccccc2)C(=O)c2ccccc21`, the inhibition was 5.2% (inactive). Still for that read-out and setting: the result for `CCC(OC(=O)CNS(=O)(=O)c1ccccc1)C(=O)c1ccccc1` (stereo not drawn) reads 5.35% (inactive); that for `COc1ccc2c(c1OC)C(=O)N1C(C(=O)O)Cc3c([nH]c4ccccc34)C21` (stereo not drawn), -3.23% (inactive); that for `CCOc1cc(NC(=S)NCCCN2CCOCC2)c(OCC)cc1NC(=O)c1cccc(C)c1`, 3.64% (inactive). Consider `O=S(=O)(CCSc1ccc(C(F)(F)F)cn1)c1ccccc1`, for which the inhibition was -9.27% (inactive).

As to `O=C(NCc1ccco1)c1ccc(CS(=O)Cc2cccc(Cl)c2)o1` (stereo not drawn), the inhibition is 2.71% (inactive).

On to `NNc1nc(-c2ccccc2)c2cc(Cl)ccc2n1`, for which the inhibition was 4.62% (inactive). Consider `COCCN(CC(=O)Nc1cccc(C)c1C)C(=O)C1(c2ccc(Cl)cc2)CCC1`, for which the inhibition was -0.37% (inactive). Turning to `Cc1ccc(C2C3=C(CCCC3=O)Nc3[nH]c(=S)[nH]c(=O)c32)cc1` (stereo not drawn), the inhibition was -5.01% (inactive). For the same compound, the inhibition under setting [1] was -6.68%. Turning to `O=C1CCCC2=C1C(c1ccc(Br)cc1)c1c([nH]c(=S)[nH]c1=O)N2` (stereo not drawn), the inhibition is 15.2% (inactive).

In the case of `O=c1cc(CCc2ccccc2)oc2cccc(O)c12`, the inhibition was -3.62% (inactive). As to `CC(C)(C)C(=O)CN1C(=O)NC2(CCc3ccccc32)C1=O` (stereo not drawn), the inhibition was -0.65% (inactive).

For `COc1cccc(-c2nc(CS(=O)(=O)CC(=O)N3CCc4ccccc4C3)c(C)o2)c1`, the inhibition was 6.54% (inactive). Turning to `CNc1ccccc1C(=O)OC`, the inhibition is 2.17% (inactive). As for `CC1(C)CC(=O)C(C(C2=C(O)CC(C)(C)CC2=O)c2cccc(O)c2)C(=O)C1` (stereo not drawn), the inhibition is 0.68% (inactive). Further, the inhibition under setting [1] was -19.3%. As to `CC1(C)CC(=O)C(C(c2ccco2)C2C(=O)CC(C)(C)CC2=O)C(=O)C1`, the inhibition was 37.4% (inactive). Moreover, under setting [1], the inhibition came out at 17.1%.

On to `CC1(C)CC(=O)C(C(c2ccncc2)C2C(=O)CC(C)(C)CC2=O)C(=O)C1`, for which the inhibition was 5.41% (inactive).

Take `CC1(C)CC(=O)C(C(C#Cc2ccccc2)C2=C(O)CC(C)(C)CC2=O)=C(O)C1`: the inhibition was -2.82% (inactive). As for `CC1(C)CC(=O)C(N=Nc2ccc(OC(F)F)cc2)=C(O)C1`, the inhibition is 10.8% (inactive).

For the compound `COc1cccc(C(C2=C(O)CC(C)(C)CC2=O)C2C(=O)CC(C)(C)CC2=O)c1` (stereo not drawn), the inhibition is -1.95% (inactive). On to `CC1(C)CC(=O)C(C(C2=C(O)CC(C)(C)CC2=O)c2ccco2)C(=O)C1` (stereo not drawn), for which the inhibition was -52.5% (inactive).

Take `CC1(C)CC(=O)C(Br)=C(O)C1`: the inhibition was -10.3% (inactive).
